CtBP-E1A inh: blocks the CtBP interaction with E1A. AID 651724. AlphaScreen GST-E1A/His-CtBP binding, 1536-well; hits give low values. activity change, % (concentration not given with the values). actives 0.49% (n = 340,000); in the data active = activity change below about -65%; inconclusive = mostly about -30% to -63%
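Steps: dispense buffer (Tris pH 8.0, NaCl 300 mM, TCEP 1 mM, BSA, Tween 20); add 5X protein mix (GST-E1A, His-CtBP, 125 nM each); pin 23 nL compound; 2 h at 37 °C, dark; add 5X beads (50 ug/mL); 1 h; read.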
TDP1 cell noCPT: qHTS for Inhibitors of human tyrosyl-DNA phosphodiesterase 1 (TDP1): qHTS in cells in absence of CPT; actives 15% (n = 420,000); Potency, µM (top dose mostly 46.2 µM), without a hit: at the top dose activity change, negative = growth inhibition, most hits filed as inhibitors; DT40 Tdp1-/- hTDP1 cells, no CPT, ATP luminescence, 48 h; AID 686978, 2013; note: potency is the fitted concentration of half-maximal effect; nearly all actives have a fitted effect of over 55% in size
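Seeded 400 DT40-hTDP1 cells/well (vehicle DMSO, no 20 nM CPT); pinned compounds; ≥48 hr at 37 °C; CellTiter-Glo luminescence as viability measure.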
TDP1 cell CPT: DT40-hTDP1 cell growth loss with CPT. actives 12% (n = 420,000). chicken DT40 Tdp1-/-;hTDP1 cells + 20 nM CPT, ATP luminescence, 48 h. AID 686979. Potency, µM (top dose mostly 46.2 µM), for the others: at the top dose activity change, negative = growth inhibition, most hits filed as inhibitors; note: potency is the fitted concentration of half-maximal effect; nearly all actives have a fitted effect of over 55% in size
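Cell growth measured by CellTiter-Glo luminescence after a minimum 48 h, 37 C compound exposure with 20 nM CPT in Tdp1-knockout DT40 cells stably expressing hTDP1, seeded 400/well; qHTS titration format.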
Six1-Eya2 inh: blocks human Six1 binding to Eya2; AlphaScreen GST-Six1/His-Eya2 binding, biochemical; hits give low values; activity change, % (test concentration not listed); actives 0.56% (n = 360,000); AID 651725; in the data active = activity change below about -65%; inconclusive = mostly about -30% to -63%
Target sequence (O00167 whole entry, looked up): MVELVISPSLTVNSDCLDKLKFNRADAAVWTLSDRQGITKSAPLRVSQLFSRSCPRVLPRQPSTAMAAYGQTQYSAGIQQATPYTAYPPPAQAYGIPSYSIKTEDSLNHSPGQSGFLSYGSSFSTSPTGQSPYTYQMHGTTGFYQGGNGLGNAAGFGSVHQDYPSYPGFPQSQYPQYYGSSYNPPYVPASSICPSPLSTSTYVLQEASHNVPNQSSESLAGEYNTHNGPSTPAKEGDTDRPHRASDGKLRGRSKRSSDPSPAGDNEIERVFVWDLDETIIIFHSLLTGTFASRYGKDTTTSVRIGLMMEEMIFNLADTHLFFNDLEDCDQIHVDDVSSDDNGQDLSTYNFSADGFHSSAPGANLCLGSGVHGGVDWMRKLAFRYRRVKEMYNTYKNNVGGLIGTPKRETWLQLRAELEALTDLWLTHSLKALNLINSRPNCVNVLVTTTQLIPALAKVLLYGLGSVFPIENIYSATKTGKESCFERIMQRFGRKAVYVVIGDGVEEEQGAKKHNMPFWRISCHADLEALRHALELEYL
Target sequence (Q15475 whole entry, looked up): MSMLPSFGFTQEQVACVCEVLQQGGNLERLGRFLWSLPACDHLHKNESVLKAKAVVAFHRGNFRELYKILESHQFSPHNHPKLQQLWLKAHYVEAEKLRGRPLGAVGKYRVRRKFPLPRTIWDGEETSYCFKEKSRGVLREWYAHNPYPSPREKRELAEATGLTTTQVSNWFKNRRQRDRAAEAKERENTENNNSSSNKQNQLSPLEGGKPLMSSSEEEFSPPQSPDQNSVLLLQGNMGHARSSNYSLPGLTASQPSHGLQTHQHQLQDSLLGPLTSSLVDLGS
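Homogeneous AlphaScreen proximity assay pairing GST-Six1 with His-tagged Eya2 (added as 5X mix: 250 nM and 500 nM) in 50 mM Tris pH 8.0, 300 mM NaCl, 1 mM TCEP. Glutathione donor and nickel acceptor beads; 1 h, 37 °C, dark.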
IL-1B inflam inh: blocks inflammasome-driven IL-1 beta release; THP-1 LPS/ATP IL-1B secretion, AlphaLISA, 16 h; hits give low values; actives 4.7% (n = 360,000); activity change, % at 57.5 µM; in the data active = activity change below about -50%; inconclusive = mostly about -30% to -49%
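THP-1 cells pretreated 1 hr with compounds (up to 57.5 uM final), then stimulated with LPS (250 ng/mL final) plus ATP (1.25 mM final); secreted IL-1B measured by AlphaLISA after 16 hr, decreased signal indicating inhibition.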
TDP1 block: inhibitors of human tyrosyl-DNA phosphodiesterase TDP1. recombinant TDP1, AlphaScreen DNA substrate cleavage. Potency, µM (doses to about 130 µM), for the others: at the top dose activity change, negative = inhibition, actives largely listed as inhibitors. actives 0.28% (n = 350,000); note: potency is the fitted concentration of half-maximal effect; nearly all actives have a fitted effect of over 40% in size
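Enzyme-compound mixtures sat 15 min at room temperature, followed by a 5 min reaction with 15 nM final substrate and 10 min with AlphaScreen beads. Recombinant human Tdp1 was used at 1 nM final.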
Numbers without * were called inactive; i = inactive; u = inconclusive; x = no result given; [ ] = another dose, or the depositor's remark. In the library only some 18% were active in any assay of this set; here they are far more common. Unless noted, calls come from the whole dose curve; as a rule, active = well fitted curve in the direction sought with a large enough effect; inconclusive = small, poorly fitted or top-dose-only effect, or another doubt; inactive = no such curve, though single readings can be large; an effect the other way counts as inactive or inconclusive. % is set by controls: 0 for no effect and ±100 for the full control effect.

SMILES	CtBP-E1A inh	TDP1 cell noCPT	TDP1 cell CPT	Six1-Eya2 inh	IL-1B inflam inh	TDP1 block
CSc1ncccc1C(=O)OCC(=O)c1ccc2c(c1)NC(=O)CO2	17.4	-34.7%	-6.4%	19.6	0.0	8.2%
CCN1Cc2ccccc2-c2ccccc2S1(=O)=O	4.8	-7.5%	0.8%	3.8	-1.2	-0.6%[56.1 µM]
Cc1ccc(S(=O)(=O)N2C[C@H]3N(C(=O)OC(C)C)N(C(=O)OC(C)C)C[C@H](OC(=O)NCc4ccccc4)[C@@]3(O)C2)cc1	3.3	20.6µM*	20.6µM*	4.4	-9.6	x
CCOc1ccc(NC(=O)c2c(NC(=O)CN3CCCC3)sc3c2CCC3)cc1	8.4	11.6µM*	u	-1.2	6.8	5.3%
O=S(=O)(CC(O)CS(=O)(=O)c1ccc(Cl)cc1)c1ccccc1 (centres undefined)	12.3	-4.2%	2.4%	11.1	12.7	x
CC(=O)OC[C@H]1O[C@@H](O/N=C/C[C@@H]2C=C[C@H](OC(C)=O)[C@@H](COC(C)=O)O2)[C@H](OC(C)=O)[C@@H](OC(C)=O)[C@@H]1OC(C)=O	x	x	x	x	x	2.6%
COc1ccc(C2(c3ccc(OC)cc3)NC(=O)N(Cn3nnc4ccccc4c3=O)C2=O)cc1	-2.2	u	20.6µM*	-7.6	-9.5	2.6%
CC(C)C(=O)NC(Nc1cccc([N+](=O)[O-])c1)C(Cl)(Cl)Cl (centres undefined)	x	u	u	5.0	0.0	4.7%
CCOC(=O)c1cc(-c2cccc([N+](=O)[O-])c2)nc2[nH]c(=O)[nH]c(=O)c12	x	23.1µM*	-17.8%	-4.0	-25.0	6.3%
CCCNC(=O)COC(=O)/C=C/c1cccc(F)c1	1.9	-1.8%	2.1%	-1.3	-0.3	-1.2%
O=C(NNC(=S)Nc1ccc(Cl)cc1)c1ccccc1OC(F)F	-10.6	23.1µM*	u	-5.1	20.5	5.3%
O=C(CNc1ccccc1)N/N=C/c1ccc([N+](=O)[O-])o1	-22.2	7.31µM*	10.3µM*	-15.1	u	-4.8%
COc1ccc(OCC(O)CN2CCN(CC(O)COc3ccc(OC)cc3)CC2)cc1 (centres undefined)	-0.7	4.0%	-7.8%	-1.4	-5.0	x
CCN(CC)C(=O)CSCC(=O)Nc1ccccc1	19.0	3.6%	-2.9%	5.5	23.4	2.1%
O=C1c2ccccc2C(=O)N1C/C=C/CN1C(=O)c2ccccc2C1=O	x	x	x	x	x	5.6%
CCOc1ccccc1NC(=O)c1nn(-c2ccc(OC)cc2)c(=O)c2c1c1ccccc1n2C	x	-3.8%	-22.8%	x	x	-2.3%
CCc1nn2c(=O)c(S(=O)(=O)Nc3ccc(C(C)C)cc3)c(C)nc2s1	2.6	16.4µM*	u	-6.1	11.6	0.0%
O=C(N/N=C/C(Br)=C/c1ccccc1)c1cccnc1	u	2.06µM*	2.59µM*	u	-94.8*	5.0%
Cc1cccc(NC(=O)c2ccc(CN3CCN(Cc4ccccc4)CC3)cc2)c1	-13.7	-23.5%	1.4%	16.2	59.6	8.4%
Cc1ccc(-c2csc3nc4c5ccccc5c(NCCCN5CCOCC5)nn4c(=O)c23)cc1	x	x	x	x	x	2.4%
Cn1cc([N+](=O)[O-])c(C(=O)Nc2ccc(Br)cn2)n1	4.9	-6.0%	-18.5%	2.4	-86.9*	1.1%
CCOC(=O)/C=C1\CC(C(=O)OCC)Oc2ccccc21 (centres undefined)	4.2	2.5%	4.8%	13.1	54.8	-0.2%[56.1 µM]
COc1ccccc1N(CCN1C(=O)c2cccc3cccc(c23)C1=O)C(=O)c1ccncc1	x	x	x	x	x	0.0%
Cc1ccsc1C(=O)N(C)CC(=O)Nc1ccccc1Br	-5.5	-16.5%	-2.4%	5.6	-3.4	-0.8%
CCCCn1cc(S(=O)(=O)c2ccc(CC)cc2)c(=O)c2cc(F)c(N3CCOCC3)cc21	x	18.4µM*	u	x	x	-3.7%
SMILES	CtBP-E1A inh	TDP1 cell noCPT	TDP1 cell CPT	Six1-Eya2 inh	IL-1B inflam inh	TDP1 block
COc1ccc(C(C)NC(=O)CC23CC4CC(CC(C4)C2)C3)cc1 (centres undefined)	x	16.4µM*	u	10.0	-5.7	x
CC1=CC(C)(C)Nc2ccc(C)cc21	-0.3	-8.9%	-5.0%	-12.7	-0.4	7.3%
CC(=O)N/C(=C/c1ccccc1)c1ccncc1	x	11.2µM*	7.94µM*	x	x	x
CCN1C(=O)CC(SC2CC(=O)N(CC)C2=O)C1=O (centres undefined)	-1.5	8.2µM*	3.66µM*	10.3	-1.7	x
Cc1ccc(C)c(NC(=O)Cn2c(=O)n(Cc3ccccc3)c(=O)c3oc4ccccc4c32)c1	x	5.8µM*	4.61µM*	x	x	7.7%
c1ccc(-c2cnc(-c3ccccc3)nn2)cc1	0.0	-5.6%	2.0%	4.8	38.0	x
O=C(COC(=O)c1ccc([N+](=O)[O-])cc1)NC1CCCC1	-6.0	20.2%	-8.5%	1.1	-11.1	x
Cc1ccc(C2Nc3ccccc3C(=O)N2Cc2ccco2)cc1 (centres undefined)	-4.2	u	18.4µM*	1.2	-11.9	0.0%
Cn1c(-c2ccccc2)cc2onc(-c3ccccc3)c2c1=O	0.0	20.6µM*	14.6µM*	0.9	-8.5	-8.3%
O=c1[nH]c(-[n+]2ccc3ccccc3c2)c(/C=N/N=C(\[O-])c2ccccc2)s1	-5.7	9.6%	u	-11.9	5.0	1.9%
COc1ccc(NC(=O)CCC(=O)c2cccs2)cc1S(=O)(=O)Nc1ccc(Cl)cc1	-11.5	-0.1%	-18.2%	-20.2	x	8.1%
Cc1nc2ccc(C(=O)N3CCN(C(=O)c4ccco4)CC3)cn2c1N(C)C(=O)CCc1ccccc1	0.0	-4.2%	-1.3%	20.6	0.9	x
COc1ccc(C(=O)NCc2ccc3c(c2)OCO3)cc1S(=O)(=O)N(C)Cc1ccccc1	-4.6	u	-8.0%	-1.7	-12.8	2.7%
CCCCn1cc(S(=O)(=O)c2ccc(OC)cc2)c(=O)c2cc(F)c(N3CCOCC3)cc21	x	u	u	x	x	5.0%
Cc1ccc(S(=O)(=O)NCC(=O)N/N=C/c2ccccc2O)cc1	u	6.51µM*	5.17µM*	u	116.1	3.7%
Cc1ccc(-c2csc3nc4c5ccccc5c(NCCCN(C)C)nn4c(=O)c23)cc1	u	18.4µM*	u	-67.1*	u	-5.0%
CC1(C(=O)Nc2cccc3ccccc23)CC1(Br)Br (centres undefined)	0.1	u	u	-0.2	12.2	x
